MCF10A rereplic: DNA re-replication induction in MCF 10a cells; AID 624296; MCF 10A DNA re-replication, Hoechst nuclear intensity, 48 h; Potency, µM (doses to about 46.1 µM), for the others: top-dose activity, positive = re-replication, usual class: activators; actives 2.9% (n = 350,000); also: potency is read from the fitted curve at half-maximal effect; % of control where 0% means no effect; nearly all actives have a fitted effect of over 50% in size
Vif-APOBEC3G blk: blocks the Vif interaction with human APOBEC3G; HeLa A3G-eYFP + Vif (tagged APOBEC3G with the HIV-1 protein that degrades it), YFP fluorescence, overnight; actives 0.076% (n = 410,000); Q9HC16; Potency, µM (series often up to 46.1 µM), for the others: at the top dose activity, negative = active, most hits filed as inhibitors; also: potency is read from the fitted curve at half-maximal effect; % is scaled to controls: 0 for no effect and ±100 for the full control effect; nearly all actives have a fitted effect of over 60% in size
Target sequence (Q9HC16 whole entry, looked up): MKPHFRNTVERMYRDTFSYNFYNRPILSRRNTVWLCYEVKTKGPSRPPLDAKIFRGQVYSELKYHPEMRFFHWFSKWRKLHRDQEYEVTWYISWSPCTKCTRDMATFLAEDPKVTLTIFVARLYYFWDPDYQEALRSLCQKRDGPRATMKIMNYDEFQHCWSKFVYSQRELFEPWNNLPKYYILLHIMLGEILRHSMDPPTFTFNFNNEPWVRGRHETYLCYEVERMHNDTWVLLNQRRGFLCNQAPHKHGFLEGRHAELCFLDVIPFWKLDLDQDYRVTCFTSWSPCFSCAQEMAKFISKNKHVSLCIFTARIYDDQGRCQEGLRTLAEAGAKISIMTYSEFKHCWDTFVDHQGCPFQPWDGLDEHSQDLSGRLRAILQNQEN
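Read-out is eYFP fluorescence (Ex 488/Em 500-530) from Vif-expressing HeLa A3G-eYFP cells; more signal means A3G escaped Vif-mediated degradation. Cells plated overnight, compound pinned in, incubated overnight at 37 deg C.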
Vif-A3F inh: blocks the Vif interaction with APOBEC3F; actives 0.2% (n = 390,000); HeLa A3F-eYFP + Vif (tagged APOBEC3F with the HIV-1 protein that degrades it), YFP fluorescence increase; Potency, µM (highest dose often 46.1 µM), for the others: at the highest dose activity, negative = active; also: potency is read from the fitted curve at half-maximal effect; % of control where 0% means no effect; nearly all actives have a fitted effect of over 65% in size
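Fluorescence increase (Ex 488/Em 500-530) after overnight compound treatment at 37 deg C flags inhibition of Vif-driven A3F-eYFP loss in stable HeLa A3F-eYFP/Vif cells seeded overnight beforehand.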
SW480 rerep: DNA re-replication induction in SW480 cells. AID 624297. SW480 DNA re-replication, Hoechst DNA content imaging, 48 h. actives 1.8% (n = 340,000). Potency, µM (doses to about 46.1 µM), without a hit: at the highest dose re-replication activation, actives largely listed as activators; also: potency is read from the fitted curve at half-maximal effect; % of control where 0% means no effect; nearly all actives have a fitted effect of over 55% in size
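First, 250 cells per well were seeded. Next, compound or vehicle (23 nL) was pinned in, plates sat 48 hr at 37 C. Finally Hoechst was added for 40 min before fluorescence scanning.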
IL-1B inflam inh: inhibitors of inflammasome signaling (IL-1 beta secretion); actives 4.7% (n = 360,000); THP-1 LPS/ATP IL-1B secretion, AlphaLISA, 16 h; hits give low values; AID 743279; activity change, % at 57.5 µM; in the data active = activity change below about -50%; inconclusive = mostly about -30% to -49%; also: % is scaled to controls: 0 for no effect and ±100 for the full control effect
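THP-1 cells pretreated 1 hr with compounds (up to 57.5 uM final), then stimulated with LPS (250 ng/mL final) plus ATP (1.25 mM final); secreted IL-1B measured by AlphaLISA after 16 hr, decreased signal indicating inhibition.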
Giardia kill: Giardia lamblia killing; actives 0.15% (n = 340,000); Giardia lamblia trophozoite viability; AID 540267; activity change, % at 7.66 µM, hits read low; in the data active = activity change below about -80%; inconclusive = between about -30% and that limit;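 also: parasites exposed to compound for two days anaerobically before the ATP read; % is scaled to controls: 0 for no effect and ±100 for the full control effect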
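Compounds were tested on trophozoites seeded at 100 cells/well and held 48 hrs at 37 deg C anaerobically. An ATP-based luminescent kit measured the remaining live cells.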
Numbers without * were called inactive; ! = a repeat was not active. Rows were chosen to be rich in hits. Some 6.9% of all compounds tested hit in one or more screens of this group. Unless noted, calls follow the shape of the dose curve; as a rule, active = well fitted curve in the direction sought with a large enough effect; inconclusive = small, poorly fitted or top-dose-only effect, or another doubt; inactive = no such curve, though single readings can be large; an effect the other way counts as inactive or inconclusive.

Screening CC(=O)C1C(N2CC2)CC2C3CCC4=CC(=O)CCC4(C)C3CCC21C (configuration not stated) returned MCF10A rereplic 16.4µM*, Vif-APOBEC3G blk -2.6%, Vif-A3F inh -1.3%, SW480 rerep inconclusive, IL-1B inflam inh -61.2* and Giardia kill -1.8.
Screening CCOC(=O)c1cccc(-[n+]2c(-c3ccccc3)cc(-c3ccccc3)cc2-c2ccccc2)c1 returned MCF10A rereplic 0.6%, Vif-APOBEC3G blk 1.0%, Vif-A3F inh 2.7%, SW480 rerep inconclusive, IL-1B inflam inh -66.5* and Giardia kill -13.0.
Screening O=C(Nc1ccc2c(c1)OCO2)c1cccn(Cc2cccc([N+](=O)[O-])c2)c1=O returned Vif-APOBEC3G blk 0.3% and Vif-A3F inh -8.5%.
COc1ccc2c(c1)/C(=C/c1cnc[nH]1)C(=O)N2 was read as MCF10A rereplic inconclusive, Vif-APOBEC3G blk -11.8%, Vif-A3F inh 6.4%, SW480 rerep inconclusive, IL-1B inflam inh -111.3* and Giardia kill -22.8.
OCCN1CCN(CCCN2c3ccccc3Sc3ccc(C(F)(F)F)cc32)CC1 was read as MCF10A rereplic 23.1µM*!, Vif-APOBEC3G blk -1.4%, Vif-A3F inh -7.7%, SW480 rerep inconclusive, IL-1B inflam inh -56.7* and Giardia kill -11.7.
CC(C)(C)CC(C)(C)c1ccc(O)cc1 was read as MCF10A rereplic inconclusive and SW480 rerep 9.5%.
For O=C1NC2C(O)C(O)C(O)C(O)C2c2cc3c(c(O)c21)OCO3 (configuration not stated) the results were MCF10A rereplic 14.2%, Vif-APOBEC3G blk -13.9%, Vif-A3F inh 13.7%, SW480 rerep 16.6%, IL-1B inflam inh -102.9* and Giardia kill 0.7.
Screening CCCCn1c(=O)c(C(=O)NCc2ccc(Cl)cc2)c(O)c2ccccc21 returned MCF10A rereplic inconclusive, Vif-APOBEC3G blk 4.4%, Vif-A3F inh -4.9%, SW480 rerep inconclusive, IL-1B inflam inh 69.1 and Giardia kill -1.0.
`Cc1cc(N(CCCl)CCCl)ccc1/C=N/N=C(\N)c1cnccn1` gave MCF10A rereplic inconclusive, Vif-APOBEC3G blk 2.6%, Vif-A3F inh -3.2%, SW480 rerep inconclusive, IL-1B inflam inh -55.2* and Giardia kill inconclusive.
`N[C@H]1C[C@H]1c1ccccc1` gave MCF10A rereplic 0.1% and SW480 rerep -5.9%.
For Cc1[nH]c(=O)[nH]c(=O)c1/C=C/C(=O)OCC(C)C the results were MCF10A rereplic -5.5%, Vif-APOBEC3G blk -1.3%, Vif-A3F inh 0.9%, SW480 rerep inconclusive, IL-1B inflam inh 16.4 and Giardia kill -13.0.
Screening Cc1ccc(CN2C3CCCC2CC(NC(=S)NCc2ccccc2)C3)cc1 (configuration not stated) returned MCF10A rereplic 6.0%, Vif-APOBEC3G blk -3.9%, Vif-A3F inh 8.4%, SW480 rerep inconclusive, IL-1B inflam inh -64.5* and Giardia kill -3.1.
Screening Cc1nonc1OCCNc1ccc([N+](=O)[O-])c2cccnc12 returned MCF10A rereplic 5.3%, Vif-APOBEC3G blk -10.8%, Vif-A3F inh 9.7%, SW480 rerep 0.517µM*, IL-1B inflam inh -1.2 and Giardia kill 49.4.
Screening O=C(COc1ccccc1Cl)N1CCN(CCc2ccncc2)CC1 returned Vif-APOBEC3G blk 6.2% and Vif-A3F inh -4.2%.
For COc1cccc(NP(=O)(Oc2ccccc2Cl)Oc2ccccc2Cl)c1 the results were MCF10A rereplic inconclusive, Vif-APOBEC3G blk -8.0%, Vif-A3F inh -4.8%, SW480 rerep 3.8%, IL-1B inflam inh -87.3* and Giardia kill 2.2.
Screening CCOC(=O)[C@]12Cc3ccccc3[C@H]1N(Cc1ccccc1)C(=O)c1cc(OC)ccc12 returned IL-1B inflam inh -13.3.
For O=c1oc2ccccc2c(O)c1[C@H]1c2ccc(O)cc2Oc2c1c(=O)oc1ccccc21 the results were MCF10A rereplic inconclusive, Vif-APOBEC3G blk inconclusive, Vif-A3F inh 4.0%, SW480 rerep -6.7%, IL-1B inflam inh -91.9* and Giardia kill 4.1.
C[C@H](CO)N1C[C@H](C)[C@H](CN(C)S(=O)(=O)c2ccccc2)Oc2ccc(NC(=O)NC3CCCCC3)cc2CC1=O was read as MCF10A rereplic inconclusive, Vif-APOBEC3G blk -6.0%, Vif-A3F inh 3.8%, SW480 rerep 17.6%, IL-1B inflam inh inconclusive and Giardia kill 1.3.
For Cc1ccc(C(C)C)c(OCCn2c(=O)oc3ccccc32)c1 the results were MCF10A rereplic inconclusive, Vif-APOBEC3G blk -13.9%, Vif-A3F inh -19.3%, SW480 rerep inconclusive, IL-1B inflam inh -3.2 and Giardia kill 36.3.
For O=[N+]([O-])c1ccc(Sc2nc3ccccc3o2)c([N+](=O)[O-])c1 the results were MCF10A rereplic 11.6µM*, Vif-APOBEC3G blk -28.7%, Vif-A3F inh 0.0%, SW480 rerep 4.11µM*, IL-1B inflam inh -101.0* and Giardia kill 8.9.
O=C(NC(=O)c1c(F)cccc1F)Nc1cc(Cl)c(OC(F)(F)C(F)C(F)(F)F)cc1Cl (configuration not stated) was read as MCF10A rereplic 19.1% and SW480 rerep 0.9%.
For O=c1[nH]c2ccccc2n1C1CCN(C(c2ccccc2OC(F)(F)F)c2nnnn2-c2ccc3c(c2)OCCO3)CC1 (configuration not stated) the results were Vif-APOBEC3G blk -2.3% and IL-1B inflam inh -55.7*.
For COc1ccc(NC(=O)CN(C)S(=O)(=O)c2ccc3[nH]c(=O)oc3c2)cc1 the results were MCF10A rereplic 4.4%, Vif-APOBEC3G blk -0.9%, Vif-A3F inh -3.0%, SW480 rerep inconclusive, IL-1B inflam inh 8.9 and Giardia kill -12.1.
`CC1CCCC(C)N1/N=C/c1c[nH]c2ccc(Br)cc12` (configuration not stated) gave MCF10A rereplic inconclusive, Vif-APOBEC3G blk -8.5%, Vif-A3F inh 1.0%, SW480 rerep inconclusive, IL-1B inflam inh -93.3* and Giardia kill 17.0.
`Cc1ccc(CN2CC3CC(C2)c2cccc(=O)n2C3)cc1` (configuration not stated) gave MCF10A rereplic -0.6%, Vif-APOBEC3G blk -12.4%, Vif-A3F inh -1.3%, SW480 rerep 0.4%, IL-1B inflam inh -6.5 and Giardia kill -6.2.

Screening data from PubChem.
